# Screening results (PubChem)
# An excerpt weighted towards active compounds, which were near 4% of everything screened.
# ADAM17 inh: ADAM17 inhibition, QFRET primary screen | recombinant ADAM17, EDANS/DABCYL FRET peptide cleavage | inhibition, % at 6.95 µM | P78536 | AID 720648 | actives 0.83% (n = 370,000);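 active means inhibition above the mean of compounds lying between control limits plus 3 SD, set per campaign, cut at about 8.5% in these data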;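 further: 0% = DMSO-only wells as the low control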
# Target sequence (P78536 215-824 limits assumed): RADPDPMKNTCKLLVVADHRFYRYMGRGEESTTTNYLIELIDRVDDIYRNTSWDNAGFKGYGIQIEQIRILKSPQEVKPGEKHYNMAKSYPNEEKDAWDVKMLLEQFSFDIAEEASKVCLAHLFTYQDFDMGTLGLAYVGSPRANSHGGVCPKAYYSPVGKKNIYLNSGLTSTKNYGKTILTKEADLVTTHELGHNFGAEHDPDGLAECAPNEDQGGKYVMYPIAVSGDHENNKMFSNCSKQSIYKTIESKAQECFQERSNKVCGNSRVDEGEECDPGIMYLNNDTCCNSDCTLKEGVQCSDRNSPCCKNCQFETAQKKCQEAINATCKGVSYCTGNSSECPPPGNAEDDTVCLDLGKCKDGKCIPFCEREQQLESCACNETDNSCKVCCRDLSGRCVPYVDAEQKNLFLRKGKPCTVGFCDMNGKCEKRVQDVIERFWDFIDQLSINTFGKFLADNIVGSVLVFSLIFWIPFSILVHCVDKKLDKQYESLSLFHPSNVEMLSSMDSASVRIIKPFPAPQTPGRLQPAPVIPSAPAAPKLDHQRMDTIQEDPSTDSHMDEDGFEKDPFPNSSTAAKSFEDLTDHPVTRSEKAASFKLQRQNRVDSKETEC
# NR3A LBD binder: modulators (binders) of human NR3A ligand-binding domain; Tm shift relative to glycine control, % at 25 µM; NR3A LBD differential scanning fluorimetry, Tm shift; 0% = protein alone, 100% = glycine-bound protein; actives 2.5% (n = 340,000);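 active means melting temperature shift of at least 10% of the positive control shift, at one fixed dose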
# aDG glyco up: alpha-DG glycosylation activation. Pro5-aDG cells, alpha-DG glycosylation AlphaScreen (IIH6); 0% Pro5, 100% B10-LARGE cell signal. activation, % at 10 µM. actives 0.22% (n = 360,000);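 active means activation of at least 8% versus controls, or a plate z-score of at least 8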;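 further: Pro5 are CHO cells carrying HIG-tagged alpha-DG that lacks glycosylation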
# ADAM10 inh: inhibits human ADAM10; O14672; recombinant ADAM10, EDANS/DABCYL FRET peptide cleavage, 3 h; inhibition, % at 7 µM; actives 0.62% (n = 370,000);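 active means inhibition above a per-campaign cutoff equal to the mean of compounds falling between control-based bounds plus 3 SD, cut at about 20% in these data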;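 further: 0% = DMSO wells while the 100% control is not disclosed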
# FAS-TE inh: FAS thioesterase (human) inhibition; actives 0.67% (n = 360,000); P49327; recombinant FAS-TE, OMFH fluorogenic substrate, fluorescence endpoint; inhibition, % at 15 µM;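 active means compounds whose normalised, plate-corrected inhibition of enzyme fluorescence in the single-dose primary screen is 50% or more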;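 further: 0% = DMSO with enzyme and 100% = substrate without enzyme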
# ADAM10 confirm: human ADAM10 inhibition, confirmation; shares compounds with ADAM10 inh; ADAM10 QFRET peptide cleavage, EDANS fluorescence; inhibition, % at 6.95 µM; actives 1% (n = 2,100);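 active means inhibition above about 20% chosen separately for each screening run, limit read from the data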;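 further: 0% = DMSO wells and 100% = marimastat wells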
# ADAM17 ctr: inhibits human ADAM17 in ADAM10 exosite counter-screen; shares compounds with ADAM10 inh; ADAM17 QFRET peptide cleavage, EDANS fluorescence; inhibition, % at 6.95 µM; actives 0.5% (n = 2,100);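 active means mean triplicate inhibition above the solvent-only control wells' mean plus 3 SD, cut at about 12% in these data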;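 further: 0% = DMSO wells and 100% = marimastat wells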
# ADAM10 counter: ADAM10 inhibition, counter-screen for ADAM17 exosite hits. shares compounds with ADAM17 inh. recombinant ADAM10, EDANS/DABCYL FRET peptide cleavage, 3 h. inhibition, % at 6.95 µM. actives 47% (n = 2,900). AID 743256;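 active means mean inhibition over the triplicate runs exceeds the activity threshold set in the earlier primary screen, cut at about 20% in these data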;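 further: 0% = DMSO wells and 100% = marimastat wells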
# ADAM17 confirm: confirmation of inhibitors of human ADAM17; shares compounds with ADAM17 inh; recombinant ADAM17, EDANS/DABCYL QFRET peptide cleavage; inhibition, % at 6.95 µM; actives 65% (n = 2,900);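 active means mean inhibition across replicates above the hit cutoff set in the primary screen, cut at about 8.5% in these data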;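 further: 0% = DMSO wells and 100% = marimastat wells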
# * marks the source's active call; other numbers are inactive results; . = not tested or not shown.
SMILES,ADAM17 inh,NR3A LBD binder,aDG glyco up,ADAM10 inh,FAS-TE inh,ADAM10 confirm,ADAM17 ctr,ADAM10 counter,ADAM17 confirm
COc1ccccc1CNS(=O)(=O)c1cc(-c2cc(C)no2)ccc1C(C)C,11*,-10,0,32*,23,2,1,17,12*
O=C(NCc1ccccc1)NC(=O)c1ccncc1,-2,-3,0,1,-7,.,.,.,.
COc1ccc(NC(=O)COC(=O)c2c3c(nc4ccccc24)CCCC3)cc1Cl,12*,4,1,23*,27,4,3,30*,19*
COc1ccc(C2CC(O)(c3ccccc3)Oc3c(C)ccc(C)c32)cc1 (stereo not given),19*,-8,0,36*,26,7,3,18,13*
C=C(C)COc1ccc(-c2n[nH]c(C)c2-c2ccc(OC)cc2)c(O)c1,13*,12*,0,31*,21,13,4,34*,17*
COc1ccc(NC(=O)Nc2ccc3c(c2)C(=O)N([C@H](C)CO)C[C@H](C)[C@@H](CN(C)S(=O)(=O)c2cccs2)O3)cc1,16*,-3,0,21*,-1,3,0,14,10*
OC(c1ccc(Cl)c(Cl)c1)c1ncc(-c2ccc(C(F)(F)F)cc2)[nH]1 (stereo not given),9.0*,.,2,26*,39,8,2,30*,15*
COc1ccc(C2SCC(C(=O)O)N2C(C)=O)cc1OC (stereo not given),1,0,0,-4,-4,.,.,.,.
Cc1ccccc1N=C(NOCc1ccc(Cl)cc1Cl)c1nonc1N,9.6*,-3,1,20*,39,14,3,33*,24*
N/C(=N\S(=O)(=O)c1cc(C(F)(F)F)cc(C(F)(F)F)c1)c1ccc(Cl)cc1,9.7*,19*,0,23*,38,2,1,45*,19*
O=C(N/N=C/c1ccccn1)c1sc2ccccc2c1Cl,-1,-3,0,-9,28,.,.,.,.
CC(C)(C)c1ccc(OCCC(=O)Nc2cccc(S(=O)(=O)N3CCCC3)c2)cc1,8.9*,-2,0,22*,38,10,3,37*,23*
COc1ccc2c(c1)[C@H]1[C@H](CO2)[C@H](c2ccccc2)[C@]2(C)C(=O)Nc3ccccc3C(=O)N12,6,-4,0,15,44,.,.,.,.
CCOc1ccc(N2C(=O)S/C(=C\c3ccc(O)c(OC)c3)C2=O)cc1,-1,-1,0,0,-8,.,.,.,.
Cc1ccccc1-c1noc(-c2ccc(O)cc2)n1,13*,10,1,33*,13,2,0,19,12*
O=C(C[C@H]1C[C@H](C(=O)N2CCCCC2)[C@@]2(CCc3ccccc3)c3[nH]c4ccc(Cl)cc4c3CCN2C1=O)NCc1cccc(C(F)(F)F)c1,-4,-2,0,2,36,.,.,.,.
C(=N\n1c2ccccc2c2ccccc21)/c1ccccc1,0,-28,0,2,21,.,.,.,.
CCC(C)NC(=S)N1CCN(Cc2ccc3c(c2)OCO3)CC1 (stereo not given),-1,-2,2,0,-5,.,.,.,.
CCOc1cc2[nH]c(=O)n(Cc3cccc(OC)c3)c(=O)c2cc1OCC,-4,1,0,-16,-10,.,.,.,.
Cc1ccc(Cn2c3ccccc3c3cn[nH]c(=O)c32)cc1,-2,1,2,-15,3,.,.,.,.
